LDHA inh = inhibitors of human lactate dehydrogenase A; activity change, % (values are at about 110 or 230 µM); actives 0.15% (n = 480,000); P00338; purified LDHA, NADH/diaphorase-resazurin fluorescence; stronger effect = lower value; AID 1347041; in the data active means activity change below about -30%; inconclusive means mostly about -25% to -30%;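 further: plate controls were DMSO wells for no effect and wells without enzyme for full effect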
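Enzyme activity of human lactate dehydrogenase 5 (2 nM; 0.06 mM NADH, 0.2 mM pyruvate, 5 min, RT) is measured via a resazurin/diaphorase fluorescence readout of residual NADH.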
VP16 counter = counter-screen for ROR gamma inhibitors: Gal4-VP16 reporter; Drosophila S2 Gal4-VP16 UAS-luciferase, luminescence, 20 h; Potency, µM (top dose mostly 53.6 µM), inactives show at the highest dose activity, negative = inhibition, actives largely listed as inhibitors; actives 3.5% (n = 310,000); AID 2546;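 further: Gal4-VP16 expression switched on by copper sulfate through the metallothionein promoter; potency means the concentration at half of the fitted maximal effect; nearly all actives have a fitted effect of over 50% in size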
DT40 TDP1 no CPT = qHTS for Inhibitors of human tyrosyl-DNA phosphodiesterase 1 (TDP1): qHTS in cells in absence of CPT. DT40 Tdp1-/- hTDP1 cells, no CPT, ATP luminescence, 48 h. Potency, µM (highest dose often 46.2 µM), inactives show at the top dose activity change, negative = growth inhibition, usual class: inhibitors. actives 15% (n = 420,000). AID 686978, 2013; further: potency means the concentration at half of the fitted maximal effect; nearly all actives have a fitted effect of over 55% in size
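Cells were dispensed at 400 per well, compounds added by pin tool, plates incubated ≥48 hr at 37 °C, then CellTiter-Glo added for 30 min at room temperature before luminescence reading. Line: DT40 Tdp1-/- complemented with hTDP1; camptothecin omitted.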
RORgamma inh = blocks mouse ROR gamma transcriptional activity; Potency, µM (series often up to 53.6 µM), inactives show top-dose activity change, negative = inhibition, hits mostly inhibitors; actives 5.4% (n = 310,000); Drosophila S2 Gal4-RORgamma UAS-luciferase reporter, 20 h; P51450; further: potency means the concentration at half of the fitted maximal effect; nearly all actives have a fitted effect of over 60% in size
Target sequence (P51450 whole entry, looked up, the tested form may be a part): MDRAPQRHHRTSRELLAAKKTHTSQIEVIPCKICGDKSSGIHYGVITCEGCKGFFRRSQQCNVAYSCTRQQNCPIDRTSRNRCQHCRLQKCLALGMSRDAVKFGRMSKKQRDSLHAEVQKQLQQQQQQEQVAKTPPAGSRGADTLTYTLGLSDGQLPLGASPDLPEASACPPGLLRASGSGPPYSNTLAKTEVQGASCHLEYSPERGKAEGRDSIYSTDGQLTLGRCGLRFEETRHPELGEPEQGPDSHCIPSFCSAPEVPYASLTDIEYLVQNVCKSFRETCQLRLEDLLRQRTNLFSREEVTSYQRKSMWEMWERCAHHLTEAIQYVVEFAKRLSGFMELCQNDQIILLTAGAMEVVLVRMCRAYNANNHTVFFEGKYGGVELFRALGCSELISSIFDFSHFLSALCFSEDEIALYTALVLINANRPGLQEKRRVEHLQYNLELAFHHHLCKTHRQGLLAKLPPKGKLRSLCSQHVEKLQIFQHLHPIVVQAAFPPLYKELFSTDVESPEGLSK
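Compounds are pin-transferred onto Drosophila Schneider cells expressing a copper-inducible Gal4–ROR gamma transactivation domain fusion. After 1 hr, copper sulfate is added to 700 uM final; luciferase is read 20 hr later.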
DT40 TDP1 CPT = growth inhibition of DT40 Tdp1-/-;hTDP1 cells with camptothecin (screen for TDP1 inhibitors) | chicken DT40 Tdp1-/-;hTDP1 cells + 20 nM CPT, ATP luminescence, 48 h | Potency, µM (doses to about 46.2 µM), without a hit: at the highest dose activity change, negative = growth inhibition, most hits filed as inhibitors | actives 12% (n = 420,000) | AID 686979; further: potency means the concentration at half of the fitted maximal effect; nearly all actives have a fitted effect of over 55% in size
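Chicken DT40 Tdp1-/- cells stably complemented with human TDP1 were seeded at 400 cells/well in medium containing 20 nM camptothecin, exposed to pin-transferred compounds, and grown at 37 °C for at least 48 hr. Viability was read as ATP luminescence.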
IL-1B inflam inh = inflammasome signaling inhibition, IL-1 beta readout. activity change, % at 57.5 µM. THP-1 LPS/ATP IL-1B secretion, AlphaLISA, 16 h; stronger effect = lower value. actives 4.7% (n = 360,000); in the data active means activity change below about -50%; inconclusive means mostly about -30% to -49%
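Secreted IL-1B measured by AlphaLISA bead assay after 16 h compound exposure of THP-1 cells; compounds (final up to 57.5 uM) added 1 h before LPS (250 ng/mL) and ATP (1.25 mM) stimulation; lower signal means less secretion.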
* = called active by the depositor; i = inactive; u = inconclusive; x = not tested or not shown. Rows were chosen to be rich in hits. Some 18% of all compounds tested hit in one or more screens of this group. Unless noted, the call rests on the fitted dose curve; in most records, active means well fitted curve in the direction sought with a large enough effect; inconclusive means small, poorly fitted or top-dose-only effect, or another doubt; inactive means no such curve, though single readings can be large; an effect the other way counts as inactive or inconclusive. Unless noted, on the % scale 0 is the no-effect control and ±100 the full control effect.

SMILES | LDHA inh | VP16 counter | DT40 TDP1 no CPT | RORgamma inh | DT40 TDP1 CPT | IL-1B inflam inh
O=[N+]([O-])c1nn(-c2ccc3c(c2)OCCO3)n(O)c1=NC1CCN(Cc2ccccc2)CC1 | -2 | u | u | -21% | 10µM* | 5
CCC(c1nnnn1Cc1ccco1)N1CCN(C(=O)c2ccco2)CC1 (stereo unspecified) | -12 | -3% | -15% | -11% | -16% | 5
CCCc1cc(=O)oc2cc(OS(=O)(=O)c3c(C)c(C)cc(C)c3C)ccc12 | 2 | x | x | x | x | x
O=c1ccc(C(F)(F)F)cn1Cc1coc(-c2ccccc2)n1 | 0 | x | x | x | x | x
COc1cccc(Cc2nc3ccccc3nc2SCC(=O)NCCc2ccccc2)c1 | -1 | x | 18µM* | x | 18µM* | x
Fc1cc(NC(=S)N2CCc3ccccc32)ccc1Cl | -24 | x | x | x | x | x
Cc1cccc(NC(=O)C2CCCN(S(=O)(=O)c3c(C)nn(C)c3C)C2)c1 (stereo unspecified) | -2 | x | u | x | u | 22
CCc1ccc(C(=O)/C=C/c2cccc([N+](=O)[O-])c2)cc1 | 7 | x | x | x | x | x
O=[N+]([O-])c1ccccc1-c1ccc(/C=N/n2cnnc2)o1 | 0 | -3% | -13% | 17% | -15% | 2
CCc1cc2c(=O)n(Cc3ccco3)c(SCC(=O)NCC3CCCO3)nc2s1 (stereo unspecified) | -10 | 19% | 16µM* | u | 15µM* | -6
Cc1ccc(CN2C(=O)CS(=O)c3ccc(C(=O)NCc4ccccc4)cc32)cc1 (stereo unspecified) | -3 | x | x | x | x | x
COC(=O)c1c(C)n(-c2ccc(OC)cc2)c2ccc(O)cc12 | 9 | -17% | 13µM* | -38% | 12µM* | -10
CN(C(=O)c1ccc(NC(=O)Cc2ccc(NC(=O)C3CCN(C(=O)CCc4ccccc4)CC3)cc2)cc1)C1CC1 | 1 | x | 18µM* | x | 26µM* | -9
CC1(C(=O)NCc2cccc3ccccc23)CCN1C(=O)C1(c2ccccc2)CC1 (stereo unspecified) | -2 | x | u | x | u | -3
Cc1cc(C)cc(N(CC(=O)Nc2ccccc2-c2ccccc2)S(=O)(=O)c2ccccc2)c1 | -8 | -9% | u | -2% | -28% | 11
COc1ccc(N2CCN(C(CNC(=O)c3cccc(OC)c3)c3cccnc3)CC2)cc1 (stereo unspecified) | 2 | x | u | x | u | x
Cc1ccc(-c2cc(Nc3ccccc3)nc(C)n2)cc1 | -1 | x | x | x | x | x
CC(=O)c1ccc(NC(=O)c2cc(-c3ccc4c(c3)OCO4)on2)cc1 | -7 | x | 0% | x | -16% | x
CCOc1cc(N2CCOCC2)c(OCC)cc1NC(=O)c1cccc(N(C)C)c1 | 22 | -7% | 21µM* | 4% | u | -3
CCc1ccccc1N(C)C(=O)c1cc2c(Cl)nc3ccc(C)cc3c2s1 | -6 | x | 18µM* | x | u | x
CCOC(=O)Cn1c(=N)n(CCOc2ccc3ccccc3c2)c2ccccc21 | 6 | -4% | u | -38% | 18µM* | -5
CCc1cc(=O)oc2c(C)c(O[C@@H]3O[C@H](CO)[C@@H](O)[C@H](O)[C@H]3O)ccc12 | -3 | -4% | 10µM* | 8% | 3% | 10
O=C(NNC(=S)NC1CCCCC1)c1ccccc1Br | -8 | u | u | 1.1µM* | u | -4
CCCCCCCCNC(=O)c1cccnc1SCC(=O)Nc1ccccc1OC | 0 | -11% | 21µM* | -10% | u | 15
COCCNC(=O)C1(C)CCCN(Cc2ccc(C)c3ccccc23)C1 (stereo unspecified) | -7 | x | 16µM* | x | 21µM* | u
CCCCn1c(O)c(/C=C2\C=NN=C2c2ccccc2)sc1=S | -5 | u | u | u | u | -85*
CCc1cccc(C)c1NC(=O)c1cc(=O)c2cc(C)ccc2o1 | 10 | x | x | x | x | x

High-throughput results: PubChem BioAssay, National Center for Advancing Translational Sciences (NCATS)
